Several values for one entry are separate records, joined by “and”; a condition that tells them apart may be missing. Identical values can stand only once. Inconclusive results are not listed. The source holds several records for some structures; these can differ, active in one and inactive in another. Activity calls are given as the source filed them. Unless noted, calls come from the whole dose curve.

Experiment [1] deals with Gonadotropin-releasing hormone receptor (Homo sapiens) (UniProt P30968). In words: Human gonadotropin-releasing hormone receptor (GnRHR) small molecule agonists, calcium flux assay in GnRHR-HEK293 cells (AID 1920063). Note: nearly all actives have a fitted effect of over 35% in size. Put shortly: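 HEK293 cells stably expressing human GnRHR were plated 18 h at 37 °C, loaded with calcium dye 1 h at 37 °C, then given compound in agonist mode; fluorescence (Ex/Em 480/540) read kinetically for 3 min at 1 s intervals.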
Chain of Gonadotropin-releasing hormone receptor (Homo sapiens) (P30968 whole entry, looked up): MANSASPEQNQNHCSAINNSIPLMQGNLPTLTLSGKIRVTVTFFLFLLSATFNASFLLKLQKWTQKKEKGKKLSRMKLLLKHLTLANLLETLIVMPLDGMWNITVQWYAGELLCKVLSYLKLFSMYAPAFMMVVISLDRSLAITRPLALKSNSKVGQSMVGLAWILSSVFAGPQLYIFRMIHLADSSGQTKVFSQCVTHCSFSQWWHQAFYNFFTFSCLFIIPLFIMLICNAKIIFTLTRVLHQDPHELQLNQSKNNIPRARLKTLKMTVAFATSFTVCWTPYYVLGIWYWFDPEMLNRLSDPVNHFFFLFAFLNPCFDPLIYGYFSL
(In general: A change in cytosolic calcium serves as a functional read-out for many receptors and channels.)

For experiment [2], the target named is KiSS-1 receptor (Homo sapiens) (UniProt Q969F8). Nature of the experiment: Human kisspeptin (KISS1R) small molecule agonists, calcium flux assay in KISS1R-HEK293 cells (AID 1920064; active = well fitted activation curve with a large enough effect in the repeat runs). Put shortly:
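HEK293 cells stably expressing human KISS1R were plated 18 h at 37 °C, loaded with calcium dye for 1 h at 37 °C, then given compound by pin tool. Fluorescence (Ex/Em 480/540) was read kinetically for 3 min.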

Experiment [3] is described as follows: G protein-coupled receptor (GPCR) small molecule agonists, calcium flux assay: HEK293 wild type cell line counter screen (AID 1920065). Put shortly:
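Cells were plated and cultured 18 h at 37 C/5% CO2, then loaded with calcium dye for 1 h at 37 C. Compounds in DMSO were pin-transferred in agonist mode, and fluorescence (Ex/Em 480/540) was read kinetically for 3 min at 1 s intervals.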

A short description of experiment [4]: p53 small molecule agonists, cell-based qHTS assay with human liver microsomes (AID 1963577).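 Note: p53 response element beta-lactamase reporter cells with liver microsomes plus NADPH.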 Put shortly:
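p53RE-bla cells; 5 h settle, 37 C/5% CO2; cpd + HLM 0.5 mg/mL + NADPH 0.5 mg/mL (final); 16 h 37 C; LiveBLAzer 2 h RT dark; fluorescence readout.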
(Quantitative high-throughput screening tests each substance at several concentrations.)

Experiment [5] can be described thus: p53 small molecule agonists, cell-based qHTS assay with rat liver microsomes (AID 1963578). Put shortly:
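Rat liver microsome activation: microsomes 0.5 mg/mL, NADPH 0.5 mg/mL final; p53RE-bla cells, 16 h 37 C; LiveBLAzer readout, 2 h RT dark.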

Experiment [6] is described as follows: p53 small molecule agonists, cell-based qHTS assay with human liver microsomes: qHTS cell viability counter screen (AID 1963579). Note: nearly all actives have a fitted effect of over 45% in size. Note: potency is the fitted concentration of half-maximal effect. Put shortly:
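Luminescent CellTiter-Glo read-out, 30 min at room temperature, gauged cytotoxicity in p53RE-bla cells exposed 16 h at 37 C to DMSO-dissolved compounds with metabolic activation by human liver microsomes and NADPH, each 0.5 mg/mL final.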

Experiment [7] in a line: p53 small molecule agonists, cell-based qHTS assay with rat liver microsomes: qHTS cell viability counter screen (AID 1963580). Note: nearly all actives have a fitted effect of over 45% in size. Put shortly:
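Intracellular ATP, by CellTiter-Glo luminescence, defines viability. HCT-116 p53RE-bla cells, 4,000 per well, were compound-treated in the presence of rat liver microsomes and NADPH for 16 h at 37 C.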

Experiment [8] in a line: p53 small molecule agonists, cell-based qHTS assay: qHTS cell viability counter screen (AID 1963581). Note: nearly all actives have a fitted effect of over 45% in size. Put shortly: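 p53RE-bla HCT-116 cells were exposed to compounds for 16 h at 37 C; after the beta-lactamase FRET read in the same wells, CellTiter-Glo was added and luminescence (intracellular ATP) read after 30 min at room temperature.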
A short description of experiment [9]: p53 small molecule agonists, cell-based qHTS assay (AID 1963582; active = well fitted activation curve with a large enough effect in the signal ratio in the repeat runs, not every such curve was filed as active; the % refers to the signal ratio). Put shortly: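 p53RE-bla beta-lactamase reporter cells rested 5 h at 37 C/5% CO2, then received compounds in DMSO by pin transfer and were incubated 16 h at 37 C. LiveBLAzer B/G FRET substrate was loaded for 2 h at room temperature before fluorescence reading.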
Experiment [10] concerns the target 5-hydroxytryptamine receptor 2A (Homo sapiens) (UniProt P28223). Nature of the experiment: 5-hydroxytryptamine receptor 2A (HTR2A) small molecule antagonists, cell-based qHTS assay (AID 1963586). Note: nearly all actives have a fitted effect of over 45% in size. Put shortly:
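Antagonist-mode intracellular calcium assay: DOI (4 nM) added after 5 min compound pre-incubation at room temperature to dye-loaded HTR2A-CHO cells. Fluorescence followed for 3 min, sampled every second.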

Experiment [11] addresses Muscarinic acetylcholine receptor M1 (Homo sapiens) (UniProt P11229). Nature of the experiment: Cholinergic receptor muscarinic 1 (CHRM1) small molecule antagonists, cell-based qHTS assay (AID 1963588). Note: nearly all actives have a fitted effect of over 40% in size. Put shortly: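 CHRM1-CHO calcium-flux assay, antagonist mode. Cells were seeded 18 h, dye-loaded 1 h at 37 C and given compound for 5 min at RT, then acetylcholine was added at 50nM. FDSS fluorescence was read 3 min; 15 concentrations, three runs.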

The target is the same in experiment [12]. In words: Cholinergic receptor muscarinic 1 (CHRM1) small molecule agonists, cell-based qHTS assay (AID 1963589). Note: nearly all actives have a fitted effect of over 35% in size. Put shortly: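 CHO cells stably expressing human CHRM1, seeded 18 h at 37 C/5% CO2, dye-loaded 1 h at 37 C, then given compound in agonist mode; intracellular calcium fluorescence read kinetically at 1 s intervals. Fifteen concentrations, three independent runs.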

A short description of experiment [13]: cAMP Responsive Elements (CRE) small molecule agonists, cell-based qHTS assay (AID 1963590). Put shortly: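 CRE-bla HEK 293T cells in DMEM with 10% dialyzed FBS, NEAA, pyruvate and 25 mM HEPES were plated 18 h at 37 C/5% CO2, then exposed to compounds in DMSO for 3 h before LiveBLAzer B/G FRET substrate addition.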
Experiment [14] is described as follows: cAMP Responsive Elements (CRE) small molecule antagonists, cell-based qHTS assay (AID 1963591; active = well fitted inhibition curve with a large enough effect in the signal ratio in the repeat runs, not every such curve was filed as active; the % refers to the signal ratio). Put shortly:
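CRE-bla HEK293T cells were plated 18 h at 37 °C/5% CO2, pinned with compound in DMSO, then stimulated with NKH477 at 0.25 uM final for 3 h. LiveBLAzer B/G FRET substrate was added and plates incubated 2 h at room temperature.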

In experiment [15] the target is Beta-2 adrenergic receptor (Homo sapiens) (UniProt P07550). Nature of the experiment: Adrenergic beta2 receptor (ADRB2) small molecule antagonists, cell-based qHTS assay (AID 1963592). Note: nearly all actives have a fitted effect of over 50% in size. Note: potency is the fitted concentration of half-maximal effect. Put shortly: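 Cells (CHO, stable ADRB2 overexpression) incubated 18-20hr at 37C; compounds added from DMSO; agonist mix (1nM isoproterenol, 100uM IBMX, 25uM Ro-20-1724) added; 0.5hr RT; d2-cAMP and anti-cAMP-cryptate added; 1hr RT; 665/615 nm read.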
Chain of Beta-2 adrenergic receptor (Homo sapiens) (P07550 whole entry, looked up): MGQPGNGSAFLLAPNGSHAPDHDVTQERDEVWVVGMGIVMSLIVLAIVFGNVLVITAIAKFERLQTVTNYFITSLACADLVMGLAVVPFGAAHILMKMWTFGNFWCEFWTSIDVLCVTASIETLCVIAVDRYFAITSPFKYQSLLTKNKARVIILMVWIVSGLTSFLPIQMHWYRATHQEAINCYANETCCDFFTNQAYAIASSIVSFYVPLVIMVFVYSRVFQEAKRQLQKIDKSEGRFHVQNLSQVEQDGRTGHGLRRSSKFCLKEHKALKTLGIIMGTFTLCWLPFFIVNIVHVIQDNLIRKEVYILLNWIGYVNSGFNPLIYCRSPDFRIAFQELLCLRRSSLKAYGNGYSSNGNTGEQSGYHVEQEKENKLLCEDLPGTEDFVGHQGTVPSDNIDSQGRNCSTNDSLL

The target in experiment [16] is D(2) dopamine receptor (Homo sapiens) (UniProt P14416). In words: Dopamine D2 receptor (DRD2) small molecule agonists, cell-based qHTS assay (AID 1963594). Note: nearly all actives have a fitted effect of over 35% in size. Put shortly:
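cAMP accumulation in DRD2-HEK293 cells measured by HTRF after 1 h detection; compounds added 10 min before NKH477 (200nM […]) forskolin-analogue stimulation, 30 min at room temperature, with Ro20-1724 present at 0.1 mM final.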

The target is the same in experiment [17]. In words: Dopamine D2 receptor (DRD2) small molecule antagonists, cell-based qHTS assay (AID 1963595; active = well fitted inhibition curve with a large enough effect in the signal ratio in the repeat runs, with a control signal flat; the % refers to the signal ratio). Put shortly: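 DRD2-HEK293; 0.1 mM Ro20-1724; cpd 10 min RT; NKH477 200 nM + quinpirole 12 nM, 30 min RT; HTRF cAMP (cAMP-d2/anti-cAMP cryptate), 665/620 nm ratio after 1 h.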
In experiment [18] the target is 5-hydroxytryptamine receptor 2A (Homo sapiens) (UniProt P28223). Nature of the experiment: 5-hydroxytryptamine receptor 2A (HTR2A) small molecule agonists, cell-based qHTS assay (AID 1963587). Note: nearly all actives have a fitted effect of over 30% in size. Put shortly: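 Kinetic calcium-flux fluorescence (2 min, 1 sec intervals) after compound addition in agonist mode. HTR2A-CHO cells were cultured 18 h, then dye-loaded 1 h at 37 C.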
Chain of 5-hydroxytryptamine receptor 2A (Homo sapiens) (P28223 whole entry, looked up): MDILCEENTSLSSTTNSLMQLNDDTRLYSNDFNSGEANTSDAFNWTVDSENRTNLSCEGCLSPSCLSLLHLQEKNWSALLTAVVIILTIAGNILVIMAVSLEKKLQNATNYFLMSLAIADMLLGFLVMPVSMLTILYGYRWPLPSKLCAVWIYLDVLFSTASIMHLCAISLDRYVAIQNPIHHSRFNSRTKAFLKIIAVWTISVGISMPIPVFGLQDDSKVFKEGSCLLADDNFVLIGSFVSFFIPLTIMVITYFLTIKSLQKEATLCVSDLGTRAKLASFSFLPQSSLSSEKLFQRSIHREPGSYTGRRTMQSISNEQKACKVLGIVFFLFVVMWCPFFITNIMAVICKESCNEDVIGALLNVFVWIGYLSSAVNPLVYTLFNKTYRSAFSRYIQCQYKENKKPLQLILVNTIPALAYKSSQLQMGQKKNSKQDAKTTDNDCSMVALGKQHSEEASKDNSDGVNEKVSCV

Experiment [19] has as its target Beta-2 adrenergic receptor (Homo sapiens) (UniProt P07550). Nature of the experiment: Adrenergic beta2 receptor (ADRB2) small molecule agonists, cell-based qHTS assay (AID 1963593).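 Note: CHO cells stably overexpressing human ADRB2.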 Put shortly:
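CHO cells stably over-expressing ADRB2 were plated overnight at 37C, then dosed with compounds plus a stimulation mix containing 100uM IBMX and 25uM Ro-20-1724 for 0.5hr at room temperature. cAMP was measured by HTRF competition, 1hr.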

Chain of D(2) dopamine receptor (Homo sapiens) (P14416 whole entry, looked up): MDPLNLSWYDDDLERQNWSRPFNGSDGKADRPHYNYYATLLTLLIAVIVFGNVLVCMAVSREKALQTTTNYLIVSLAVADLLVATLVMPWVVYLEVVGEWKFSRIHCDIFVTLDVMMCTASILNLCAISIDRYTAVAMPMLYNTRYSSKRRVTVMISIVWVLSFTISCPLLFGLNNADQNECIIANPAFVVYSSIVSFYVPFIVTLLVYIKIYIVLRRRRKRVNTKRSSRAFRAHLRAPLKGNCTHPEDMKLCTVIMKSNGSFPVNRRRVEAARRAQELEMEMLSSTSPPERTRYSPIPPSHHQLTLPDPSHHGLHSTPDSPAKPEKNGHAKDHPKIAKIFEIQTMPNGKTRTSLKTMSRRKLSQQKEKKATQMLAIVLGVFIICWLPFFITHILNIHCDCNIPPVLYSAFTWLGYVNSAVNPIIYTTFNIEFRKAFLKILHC
Chain of Muscarinic acetylcholine receptor M1 (Homo sapiens) (P11229 whole entry, looked up): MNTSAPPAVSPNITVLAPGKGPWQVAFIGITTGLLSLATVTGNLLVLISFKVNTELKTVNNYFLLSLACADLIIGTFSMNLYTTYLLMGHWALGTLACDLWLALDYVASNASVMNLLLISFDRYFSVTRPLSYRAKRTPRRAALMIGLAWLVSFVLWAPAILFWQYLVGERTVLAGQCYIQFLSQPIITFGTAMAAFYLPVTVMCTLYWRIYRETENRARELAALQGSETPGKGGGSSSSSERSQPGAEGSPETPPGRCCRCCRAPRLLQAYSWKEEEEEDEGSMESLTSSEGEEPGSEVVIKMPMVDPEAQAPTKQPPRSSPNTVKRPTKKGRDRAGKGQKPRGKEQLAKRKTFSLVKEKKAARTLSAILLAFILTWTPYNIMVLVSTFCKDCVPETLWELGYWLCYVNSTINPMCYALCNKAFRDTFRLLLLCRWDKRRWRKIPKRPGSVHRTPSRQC
Chain of KiSS-1 receptor (Homo sapiens) (Q969F8 whole entry, looked up): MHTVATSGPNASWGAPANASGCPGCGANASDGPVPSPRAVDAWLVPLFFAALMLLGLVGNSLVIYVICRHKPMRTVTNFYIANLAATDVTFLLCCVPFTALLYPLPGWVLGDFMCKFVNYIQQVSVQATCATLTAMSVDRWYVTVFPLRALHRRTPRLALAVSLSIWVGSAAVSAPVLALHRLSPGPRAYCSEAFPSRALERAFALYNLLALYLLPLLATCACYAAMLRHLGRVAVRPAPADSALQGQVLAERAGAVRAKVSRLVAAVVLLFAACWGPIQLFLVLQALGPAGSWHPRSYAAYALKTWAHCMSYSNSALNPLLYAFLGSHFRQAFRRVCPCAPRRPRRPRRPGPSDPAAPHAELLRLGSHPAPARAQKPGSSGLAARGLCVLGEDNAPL

Consider `COP(=O)(CCC(=O)NCO)OC`, for which the Potency result in experiment [1], in experiment [2], in experiment [3], in experiment [4], in [5] and in experiment [6] was “inactive” in each case. The Potency result in [7], in experiment [8], in experiment [9], in experiment [10], in experiment [11] and in experiment [12] was “inactive” throughout. Also, the Potency result in experiment [13], in experiment [14], in [15], in experiment [16] and in experiment [17] was “inactive” in each case.
Take `O=C(O)CCCOc1ccc(Cl)cc1Cl`: the Potency entry in [1], in experiment [2], in experiment [3], in experiment [4], in experiment [5] and in experiment [7] was “inactive” throughout. Further, the Potency entry in experiment [8], in experiment [10], in [18], in [11], in experiment [12] and in experiment [15] was “inactive” in each case. For the same compound, the Potency entry in experiment [19], in experiment [16] and in [17] was “inactive” throughout. Besides, the Potency result in experiment [6] is “inactive and 29.4 µM (active)”.
For `COCC(=O)N(c1c(C)cccc1C)C(C)C(=O)OC` (stereo unspecified), the Potency entry in experiment [1], in experiment [2], in [3], in [4], in experiment [5] and in experiment [6] was “inactive” in each case. Besides, the Potency result in experiment [7], in experiment [8], in experiment [9], in experiment [10], in experiment [18] and in [11] was “inactive” in each case. For the same compound, the Potency entry in experiment [12], in experiment [13], in experiment [15], in experiment [16] and in experiment [17] was “inactive” each time.
`CC(=O)C(C)(C)C`: the Potency result in experiment [1], in experiment [2], in experiment [3], in [4], in experiment [5] and in experiment [6] was “inactive” in each case. For the same compound, the Potency result in [7], in experiment [8], in experiment [9], in experiment [10], in [18] and in [11] was “inactive” in each case. In addition, the Potency result in experiment [12], in experiment [13], in experiment [14], in experiment [19], in [16] and in experiment [17] was “inactive” each time.
With `C[C@]12CC[C@H]3[C@@H](CC=C4C[C@@H](O)CC[C@@]43C)[C@@H]1CC[C@@H]2O`, the Potency entry in experiment [1], in experiment [2], in experiment [3], in experiment [4], in experiment [5] and in experiment [6] was “inactive” throughout. The Potency result in experiment [7], in experiment [8], in experiment [9], in experiment [13], in experiment [14] and in experiment [15] was “inactive” throughout. Besides, the Potency entry in [16] and in experiment [17] was “inactive” in each case.
With `COC[C@@H](NC(C)=O)C(=O)NCc1ccccc1`, the Potency entry in experiment [1], in experiment [2], in experiment [3], in [4], in experiment [5] and in [6] was “inactive” throughout. Besides, the Potency result in [7], in [8], in [10], in [18], in [11] and in experiment [12] was “inactive” throughout. The Potency entry in experiment [14], in [15], in experiment [19], in experiment [16] and in experiment [17] was “inactive” throughout.
For the compound `CC(NC(C)(C)C)C(=O)c1cccc(Cl)c1` (stereo unspecified), the Potency entry in experiment [1], in [2], in [3], in experiment [4], in experiment [5] and in [6] was “inactive” each time. Further, the Potency entry in experiment [7], in [8], in experiment [9], in [13], in [14] and in experiment [15] was “inactive” throughout. The Potency entry in experiment [16] and in experiment [17] was “inactive” in each case.
Consider `C[C@]12CCC(=O)C[C@@H]1CC[C@@H]1[C@@H]2CC[C@]2(C)[C@@H](O)CC[C@@H]12`, for which the Potency result in experiment [1], in experiment [2], in experiment [3], in experiment [4], in [5] and in experiment [7] was “inactive” throughout. In addition, the Potency result in experiment [8], in experiment [9], in [16] and in [17] was “inactive” throughout. The Potency in [6] was 35.9 µM (active) and inactive; in [15], 9.7 µM (active).
As to `CNC(=O)Oc1cccc2c1OC(C)(C)O2`, the Potency entry in experiment [1], in [2], in [3], in [4], in experiment [6] and in experiment [8] was “inactive” throughout. The Potency entry in experiment [9], in [10], in experiment [18], in experiment [11], in experiment [12] and in [13] was “inactive” each time. Further, the Potency result in experiment [14], in experiment [15], in experiment [19] and in [17] was “inactive” each time.
